In PubChem BioAssay AID602163 (The Scripps Research Institute Molecular Screening Center, 2012):
Out of some 360,000 compounds screened, about 1,100 (0.31%) were called active. This is one part of a sample in which actives are shown more often than they occur. Values without a mark were called inactive. Cut-off read from the data, not from the text of the source: active = activation above about 7.5%; inactive = the rest.

The molecules below were run on Methionine sulfoxide reductase A (Bos taurus) (assay: activation of methionine sulfoxide reductase A – biochemical, absorbance, bovine, HTS, primary screen (AID 602163;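 note: 0% = vehicle and 100% = reference activator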)). Details: purified bovine MsrA, absorbance read-out; at 10.6 µM; stronger effect = higher value.

Row | SMILES | activation
1 | COc1cccc(/C=C/C(=O)OCC(=O)N2CCN(c3ccccc3)CC2)c1 | -1.19%
2 | Cc1cc(=O)oc2c1ccc1ccccc12 | -2.71%
3 | CCOC(=O)C(C)n1cnc2c(nnn2-c2cccc(OC)c2)c1=O (stereo not drawn) | -0.63%
4 | CCOCCCNCc1ccc(OCc2ccc(F)cc2)c(OC)c1 | -0.52%
5 | O=C(O)C#Cc1cccc2ccccc12 | -6.37%
6 | CSCCC1NC(=O)N(CC(=O)Nc2cccc(S(=O)(=O)N3CCCCCC3)c2)C1=O (stereo not drawn) | 15.5% (active)
7 | COc1cccc(CNn2cn[nH]c2=S)c1OCc1ccccc1 | -8.32%
8 | Fc1ccccc1COc1ccccc1CNCc1ccncc1 | -0.5%
9 | COc1cc(C(=O)OCCCN2CCOCC2)cc(OC)c1OC | -0.8%
10 | COC(C/C=C/C(=O)[C@@H](C)OCc1ccccc1)OC | 5.11%
11 | COc1ccc(NC(=O)CN(C)C(=O)/C=C/c2cn(Cc3ccccc3)nc2-c2cccnc2)cc1 | -3.42%
12 | COc1cc(NC(=O)COC(=O)c2cnc(C)cn2)c(C)cc1[N+](=O)[O-] | -4.41%
13 | O=C(CC1(O)C(=O)N(CN2CCOCC2)c2ccccc21)c1ccccc1 (stereo not drawn) | -7.26%
14 | COc1ccc(CCNC(=O)CN2CCC(n3nnc4cc(F)ccc43)CC2)cc1OC | -2.2%
15 | Cn1nnnc1SCC(=O)N1CCN(Cc2ccccc2)CC1 | 10.8% (active)
16 | CSC1=NC2(C)CCCCC2C12C=CC(=O)C=C2 (stereo not drawn) | -3.42%
17 | CCN(CC)CCCC(C)n1c2nc(=O)[nH]c(=O)c-2nc2cc(Cl)ccc21 (stereo not drawn) | 11.7% (active)
18 | S=c1[nH]nc2c3c4c(sc3ncn12)CCCC4 | 12.9% (active)
19 | COc1ccc(/C=C/C2=CC(C)(C)NC(=S)N2)c(OC)c1 | -3.37%
20 | COC(=O)c1scc(S(=O)(=O)C(C)(C)C)c1-n1cccc1 | -1.27%
21 | CCOC(=O)[C@H]1Nc2ccc(Cl)cc2[C@@H]2[C@H]1C1CC(c3ccccc31)N2C(=O)OCc1ccccc1 (stereo partly drawn) | -4.81%
22 | Cc1cc(OCc2cc(C(=O)NCc3cc(C(C)C)no3)no2)cc(C)c1Cl | -8.01%
23 | CC1(C)S[C@@H]2[C@H](NC(=O)COc3ccccc3)C(=O)N2C1C(=O)OCc1ccccc1 (stereo partly drawn) | 8.55% (active)
